# In PubChem BioAssay (NCI):
# Compounds without any hit were thinned out: in the full panel of roughly 83,000, 20% have a hit.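 Growth was measured after 48 h exposure to one concentration of compound in 96-well plates. Values under 10 count as active.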 Unmarked numbers belong to inactive results. Calls of active or inactive are those of the source.
# Tests used:
# Assay in all cases: NCI-60 one-dose screen, 48 h (100 = growth as untreated, 0 = no growth, -100 = all killed)
# Settings in all cases: 10 µM unless noted
# NCI-H23 lung = system: NCI-H23 lung
# NCI-H226 lung = system: NCI-H226 lung
# NCI-H322M lung = system: NCI-H322M lung
# HOP-62 NSCLC = system: HOP-62 NSCLC
# NCI-H460 lung = system: NCI-H460 lung
# HOP-92 NSCLC = system: HOP-92 NSCLC
# NCI-H522 lung = system: NCI-H522 lung
# A549/ATCC NSCLC = system: A549/ATCC NSCLC
# 786-0 renal = system: 786-0 renal
# COLO 205 colon = system: COLO 205 colon
# DU-145 prostate = system: DU-145 prostate
# K-562 leukemia = system: K-562 leukemia
# MALME-3M melanoma = system: MALME-3M melanoma
# MDA-MB-231 breast = system: MDA-MB-231 breast
# RXF 393 renal = system: RXF 393 renal
# SF-268 CNS = system: SF-268 CNS
# SF-295 CNS = system: SF-295 CNS
# SF-539 CNS = system: SF-539 CNS
# UACC-257 melanoma = system: UACC-257 melanoma
# M14 melanoma = system: M14 melanoma
Structure (SMILES),growth (NCI-H23 lung) [%],growth (NCI-H226 lung) [%],growth (NCI-H322M lung) [%],growth (HOP-62 NSCLC) [%],growth (NCI-H460 lung),growth (HOP-92 NSCLC),growth (NCI-H522 lung),growth (A549/ATCC NSCLC) [%],growth (786-0 renal) [%],growth (COLO 205 colon) [%],growth (DU-145 prostate) [%],growth (K-562 leukemia),growth (MALME-3M melanoma),growth (MDA-MB-231 breast),growth (RXF 393 renal),growth (SF-268 CNS) [%],growth (SF-295 CNS),growth (SF-539 CNS),growth (UACC-257 melanoma) [%],growth (M14 melanoma) [%]
Cc1nc(Nc2ccccn2)sc1C1=NNC(c2ccccc2F)C1 (stereo not given),67.6,78.9,89.1,70.6,28%,62.4%,-18.9% (active),59.2,57.6,86,67.4,15.1%,63.8%,47.5%,87.5%,78.2,39.6%,32.4%,83.2,52.6
Oc1ccc(Cl)c(Nc2ncnc3c2cnn3CC(Cl)c2ccc(Br)cc2)c1 (stereo not given),65.8,84,67,58.1,67.1%,8.3% (active),52.6%,53.9,63.9,90.9,50.8,1.88% (active),57.4%,26.4%,-8.51% (active),26.7,60.3%,29.1%,80.1,65.4
O=S(=O)(c1nc(-c2ccc(Br)cc2)oc1-c1ccc(Cl)cc1)N1CCCC(O)C1 (stereo not given),47.3,60.4,78.3,102,34.1%,-14.5% (active),49.2%,47.6,58.9,81,72.6,33.8%,74.8%,60%,51.3%,63,58.1%,84.5%,80.3,69.7
C[C@H](NC(=O)c1ccc2c(-c3ccc(C(F)(F)F)cc3)cccc2c1)c1ccccn1,70.7,28.3,50.8,77.3,42.5%,25.5%,16.9%,39.6,44.3,61.6,56.4,20.6%,67%,59.9%,13%,58.9,32.5%,62.3%,64.3,40.7
CN1C(=O)C2(C(C#N)=C(c3ccc(Cl)cc3)Nc3c2c(-c2ccccc2)nn3-c2ccccc2)c2ccccc21 (stereo not given),80,69.3,87.5,44.5,92.4%,75.1%,85.8%,89.7,97.2,85.9,93.6,40.8%,78.9%,46.1%,77%,93.5,77.4%,-85.3% (active),112,77.2
Cc1cccc(NCC(=O)N2CCN(c3ncnc4c3cnn4-c3ccccc3)CC2)c1,58.4,54.5,69.3,67.4,65%,50.6%,-6.93% (active),65.3,80.8,97.4,75.4,43.8%,72.8%,65%,76.3%,73.3,46.6%,59.9%,66.9,62.2
COc1ccc(-c2cc(C(=O)N=Nc3c(O)[nH]c4ccc(Cl)cc34)c3ccccc3n2)cc1OC,92.2,89.5,102,123,111%,121%,106%,111,106,125,126,109%,105%,90.9%,104%,118,101%,101%,115,89.2
Oc1ccc(F)c(Nc2nc(SCCN3CCOCC3)nc3c2cnn3CC(Cl)c2ccc(Br)cc2)c1 (stereo not given),26.3,29.2,80.2,30.3,3.31% (active),1.93% (active),29.2%,23.9,61.2,94.6,34,-3.32% (active),1.03% (active),-17.6% (active),-48.4% (active),24.1,2.35% (active),17.3%,14.4,18.8
